# Assay outcomes deposited in PubChem BioAssay by National Center for Advancing Translational Sciences (NCATS).
# Shown are actives, neighbours in structure and some others; about 11% of the full set was active somewhere.
# PNC inhibitor: blocks assembly of the perinucleolar compartment; PC3M PTB-GFP, PNC prevalence imaging, 16 h; hits give low values; activity change (PNC), negative = inhibition, % at 10 µM; 140,000 compounds, 3.1% hits; AID 2417;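 active means readout at or below -70, meaning at least 70% loss of cells showing the perinucleolar compartment, a nuclear body marking cancer cells; inconclusive means readout between -30 and a set limit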;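 further: plate controls were DMSO wells for no effect and camptothecin positive control wells for full effect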
#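 Read-out is percentage of cells bearing a perinucleolar compartment, from automated 20x imaging of fixed, Hoechst-stained PC3M PTB-GFP cells. Cells were seeded 4 h, then exposed 16 h to compound (23 nl of library stock) in duplicate plates.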
# HPGD inh: inhibitors of human 15-hydroxyprostaglandin dehydrogenase (HPGD); P15428; purified HPGD, NADH fluorescence kinetic, PGE2 substrate; Potency, µM, for inactives: top-dose activity change, negative = inhibition, actives largely listed as inhibitors; 150,000 compounds, 4.3% hits; AID 894; further: potency means the concentration at half of the fitted maximal effect
#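 NADH formation kinetics: reaction with 30 uM PGE2 and 1 mM NAD+ (final), 20 nM enzyme, Tris-HCl pH 8 with Tween 20, after 15 min compound preincubation at room temperature. Fluorescence change, last versus first of five reads.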
# ALDH1A1 inh: ALDH1A1 (human) enzyme inhibition | Purified ALDH1A1, NADH fluorescence, propionaldehyde substrate | P00352 | AID 1030 | 220,000 compounds, 7.3% hits | Potency, µM (series often up to 75.3 µM), for the others: top-dose activity, negative = inhibition, actives largely listed as inhibitors;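 further: potency means the concentration at half of the fitted maximal effect; plate controls were no enzyme wells and a reference inhibitor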
# Target sequence (P00352 whole entry, looked up): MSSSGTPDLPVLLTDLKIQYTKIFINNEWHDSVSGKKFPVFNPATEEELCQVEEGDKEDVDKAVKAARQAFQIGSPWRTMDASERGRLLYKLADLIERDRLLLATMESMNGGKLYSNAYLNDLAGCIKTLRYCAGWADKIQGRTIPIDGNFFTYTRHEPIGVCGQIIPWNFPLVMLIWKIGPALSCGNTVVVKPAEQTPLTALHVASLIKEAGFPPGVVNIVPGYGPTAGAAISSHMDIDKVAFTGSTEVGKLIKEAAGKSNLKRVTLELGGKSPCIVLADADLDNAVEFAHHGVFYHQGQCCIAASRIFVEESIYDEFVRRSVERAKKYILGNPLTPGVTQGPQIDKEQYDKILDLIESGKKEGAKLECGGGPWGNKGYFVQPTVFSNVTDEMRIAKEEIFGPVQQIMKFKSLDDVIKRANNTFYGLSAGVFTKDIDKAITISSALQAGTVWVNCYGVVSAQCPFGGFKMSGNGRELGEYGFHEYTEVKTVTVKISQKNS
# * hit, by the source's call; u = inconclusive; x = not tested or not shown; [ ] = dose if it differs, or a comment. Unless noted, the call rests on the fitted dose curve; in most records, active means well fitted inhibition curve with a large enough effect (not every such curve was filed as active); inconclusive means small, poorly fitted or top-dose-only effect, or another doubt; inactive means no such curve, though single readings can be large or run the other way. Unless noted, on the % scale 0 is the no-effect control and ±100 the full control effect.
SMILES,PNC inhibitor,HPGD inh,ALDH1A1 inh
COc1ccc(-c2noc(CCC(=O)Nc3cc(Cl)c(OC)cc3OC)n2)cc1,-8.6,-18.2%,u
CC1Cc2ccccc2N1C1=CC(=O)CCC1 (stereo unspecified),x,x,-8.9%
COc1cc(C(=O)NCCc2ccc(S(N)(=O)=O)cc2)cc(OC)c1OC,-10.7,x,11.7%
CCc1cc(CC)c(/C=N/NC(N)=O)c(CC)c1,x,x,2.6%
COCc1cc(C)nc2sc(C(=O)N3CCN(c4ccccc4)CC3)c(N)c12,-13.9,u,u
COc1cc(NC(=O)c2cc(C(C)C)on2)c(OC)cc1Cl,u,u,7.94µM*
Cc1ccc(S(=O)(=O)N2CCOCC2)cc1NC(=O)COC(=O)CNC(=O)c1ccc(Oc2ccccc2)cc1,u,-10.9%,-10.7%
CNS(=O)(=O)c1cc(OC)c(OC)cc1CC(=O)OC,x,x,3.6%
NC1=NS(=O)(=O)NC1c1ccc(Br)cc1 (stereo unspecified),x,x,7.5%
CN(C)c1oc(-c2ccccc2Cl)nc1C#N,38.6,-15.9%,u
O=C(CCCn1c(SCC(=O)c2ccc(O)c(O)c2)nc2ccccc2c1=O)NCC1CCCO1 (stereo unspecified),u,5.01µM*,17.8µM*
CC(C)c1ccccc1S(=O)(=O)c1cc(N)c2ncccc2c1[N+](=O)[O-],x,-16.7%,-7.0%
C/C(=N\NS(=O)(=O)c1ccc([N+](=O)[O-])cc1)c1ccc(NC(=O)c2ccco2)cc1,x,x,25.1µM*
COC(=O)COc1ccc(-n2cnnn2)cc1,x,x,-3.4%
Cc1ccc(S(=O)(=O)NCCNC(=O)N2CCOCC2)cc1,7.5,-8.5%,-0.6%
Cc1ccc(C(=O)CSc2nnc(-c3ccc4[nH]c(C)c(C)c4c3)o2)cc1C,35.7,-7.5%,1.41µM*
COc1ccc(C(=O)N/N=C2\CCc3ccccc32)cc1OC,x,x,2.2%
CC(C)C(=O)N[C@@H]1CCCN1C(=O)/C=C\c1ccccc1,x,x,-1.2%[13.5 µM]
CCn1cc(C(C)NC(=O)Nc2ccc3c(c2)OCO3)c(C)n1 (stereo unspecified),x,x,2.5%
O=c1c(Cl)c(Nc2cccc(Cl)c2)cnn1-c1nc2ccccc2s1,12.1,-6.3%,-10.9%
Cc1cccc(OCc2n[nH]c(=S)n2C2CCCCC2)c1,-12.6,10µM*,u
O=C(CCNc1ccc(F)c(Cl)c1)c1ccco1,-9.6,-6.9%,3.55µM*
COCc1ccc(O)c2ncccc12,-19.6,-11.9%,3.0%
CN(c1ccccc1)P(=O)(N(C)c1ccccc1)N(C)c1ccccc1,x,x,-0.1%
CC(=O)CCc1oc2ccc([N+](=O)[O-])cc2c1-c1ccc(C)o1,x,x,10µM*
SMILES,PNC inhibitor,HPGD inh,ALDH1A1 inh
Cc1ccc(-c2nn(-c3ccccc3)cc2CN(Cc2ccccc2)C(=O)c2ccco2)o1,u,-26.6%,11.2µM*
CCOC(=O)c1cc(-c2cccc([N+](=O)[O-])c2)nc2[nH]c(=O)[nH]c(=O)c12,x,x,14.1µM*
Cc1onc(-c2ccccc2)c1C(=O)Nc1sc2c(c1C#N)CCC(C)C2 (stereo unspecified),11.9,-10.2%,u
O=C(Nc1ccc(N2CCN(C(=O)c3cccs3)CC2)c(Cl)c1)c1ccco1,u,-5.2%,28.2µM*
O=C(CN(Cc1cccs1)S(=O)(=O)c1ccc(S(=O)(=O)N2CCCCC2)cc1)Nc1ccccc1,18.9,-5.8%,8.7%
Cc1ccc(O)c(N=NC2=C(O)CC(C)(C)CC2=O)c1,u,-18.5%,6.31µM*
CCC1=C2CC[C@H]3C(=O)N(CC)C(=O)[C@H]3[C@H]2[C@@]2(Cc3ccccc3)C(=NCC3CC3)OC(=O)N2C1=O,x,-6.9%,2.6%
S=C(NNc1ccc2ccccc2c1)NC1CCCCC1,-17.5,-6.8%,-6.5%
Cc1ccc(S(=O)(=O)N2CCOCC2)cc1NC(=O)COC(=O)CNC(=O)c1ccc(C(C)(C)C)cc1,-6.6,-10.7%,7.94µM*
O=C(CNc1cc(S(=O)(=O)N2CCCC2)ccc1OCC(F)(F)F)Nc1cccc(C(F)(F)F)c1,34.6,-12.5%,8.5%
C/C=C/C1Oc2ccc(OC)cc2N2C(=O)C(C)C(OCOC)C12 (stereo unspecified),x,x,9.6%[13.5 µM]
COc1ccc(C2CC(=O)c3cnn(-c4nc(C)cc(C)n4)c3C2)cc1 (stereo unspecified),x,x,7.6%
Cc1[nH]nc2c1/C(=N\O)CCC2,x,x,-1.0%
CC(=O)C1=C(S(=O)(=O)c2ccc(C)cc2)CS(=O)(=O)C1,x,x,1.26µM*
COc1ccc(/C=C2\CCCC(C(=O)C(F)(F)F)=C2O)cc1OC,x,x,0.126µM*
Cc1ccc(-n2c(=O)c3sccc3n(Cc3cc(=O)n4cc(Cl)ccc4n3)c2=O)cc1F,-82.9*,u,-4.2%
O=C(CCNc1cc(Cl)cc(Cl)c1)c1ccco1,-3.3,-15.8%,7.94µM*
